The values below come from PubChem BioAssay (NCATS).

Values joined by “and” are separate entries in the source; they are usually repeats but may differ in a detail not shown here. Identical values can stand only once. Results filed as inconclusive are left out. Some compounds were tested as several samples or in several runs, with calls that do not always agree. Active and inactive are the calls of the source. Unless noted, calls come from the whole dose curve; as a rule, active = well fitted curve in the direction sought with a large enough effect; inconclusive = small, poorly fitted or top-dose-only effect, or another doubt; inactive = no such curve, though single readings can be large; an effect the other way counts as inactive or inconclusive.

Experiment [1] can be described thus: Primary qHTS to identify inhibitors of SARS-CoV-2 cell entry (AID 1645846; calls by dose curve; note: nearly all actives have a fitted effect of over 45% in size; note: potency is the fitted concentration of half-maximal effect). The settings on record: activity change, negative = inhibition: at 57.1 µM (top of the series) unless noted. The gist of the method: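 Luminescence readout (Bright-Glo luciferase) 48 h after pseudoparticle addition. HEK293-ACE2 cells, 1500/well; compound pre-incubation 1 h; Normalized to spike PP and bald PP.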
(Quantitative high-throughput screening tests each substance at several concentrations.)

A short description of experiment [2]: Primary qHTS for inhibitors of nuclear receptor binding SET domain protein 2 (NSD2) in an isogenic RCH-ACV NSD2 p.E1099K mutant (9B) (AID 1645876). For activity change, negative = viability loss: % is set by controls: 0 for no effect and ±100 for the full control effect. Note: nearly all actives have a fitted effect of over 70% in size. Note: potency is the fitted concentration of half-maximal effect.
The nature of experiment [3]: Primary qHTS for inhibitors of nuclear receptor binding SET domain protein 2 (NSD2) in an RCH-ACV wild type WT cells (2C) (AID 1645877). For activity change, negative = cell killing: % is set by controls: 0 for no effect and ±100 for the full control effect. Note: nearly all actives have a fitted effect of over 70% in size. Note: potency is the fitted concentration of half-maximal effect.
Experiment [4] in a line: VSVG counterscreen qHTS to identify inhibitors of SARS-CoV-2 cell entry (AID 1645847; calls by dose curve; note: nearly all actives have a fitted effect of over 65% in size; note: potency is the fitted concentration of half-maximal effect; for activity change, negative = inhibition: % is set by controls: 0 for no effect and ±100 for the full control effect). The gist of the method: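 HEK293-ACE2 cells (Expi293F stably expressing human ACE2) were pretreated with compound for 1 h at 37 °C, then infected with MLV-based VSV-G pseudotyped particles for 48 h. Luciferase luminescence was normalized to VSV-G PP and bald PP wells.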
Another experiment has as its target Papain (Carica papaya) (UniProt P00784). Briefly: Primary qHTS assay for inhibitors of the protease papain (AID 1645873).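 Note: papain turnover of Z-FR-AMC read as the AMC fluorescence gain over 10 min; % is set by controls: 0 for no effect and ±100 for the full control effect.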

Chain of Papain (Carica papaya) (P00784 whole entry, looked up): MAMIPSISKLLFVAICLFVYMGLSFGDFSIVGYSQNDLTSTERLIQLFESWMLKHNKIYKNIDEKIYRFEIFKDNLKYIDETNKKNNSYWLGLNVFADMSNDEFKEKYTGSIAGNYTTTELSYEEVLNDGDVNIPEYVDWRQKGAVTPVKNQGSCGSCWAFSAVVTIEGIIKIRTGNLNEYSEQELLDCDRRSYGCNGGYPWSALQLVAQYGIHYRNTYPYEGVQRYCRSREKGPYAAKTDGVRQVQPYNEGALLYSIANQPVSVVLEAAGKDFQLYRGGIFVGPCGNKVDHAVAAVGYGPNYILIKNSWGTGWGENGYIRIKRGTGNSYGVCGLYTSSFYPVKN

For the molecule `Nc1ccc([As](=O)(O)O)cc1`, the activity change, negative = inhibition in experiment [1] was -1.46%. For the same molecule, the Potency result in experiment [2] and in experiment [3] was “inactive” in each case.

In the case of `CNC(C)(C)Cc1ccccc1`, the Potency entry in experiment [1], in experiment [2] and in experiment [3] was “inactive” in each case.

Regarding `O=c1oc2ccccc2c(O)c1Cc1c(O)c2ccccc2oc1=O`, the Potency result in experiment [1] is “inactive”. Further, in experiment [2], the Potency was 21.1 µM (active).

Turning to `Nc1ccn(C[C@@H](CO)OCP(=O)(O)O)c(=O)n1`, in experiment [1], the activity change, negative = inhibition is -18.8% [at 11.3 µM] and the outcome was “inactive [at 0.702 µM]”. Besides, the activity change, negative = viability loss in experiment [2] was -0.956% [at 9.23 µM] (inactive). Moreover, the activity change, negative = cell killing in experiment [3] is -8.19% [at 9.23 µM] (inactive).

As to `O=[N+]([O-])O[C@H]1CO[C@H]2[C@@H]1OC[C@H]2O[N+](=O)[O-]`, the activity change, negative = inhibition in experiment [1] is -33.3%. The Potency result in experiment [2] and in experiment [3] was “inactive” in each case.

As for `CC(C)c1cccc(C(C)C)c1O`, the activity change, negative = inhibition in experiment [1] was -52.4%. Further, the Potency result in experiment [4] and in experiment [2] was “inactive” in each case. In the experiment with Papain (Carica papaya), the molecule was called inactive.

`CC(C)NC(C)C`: the Potency result in experiment [1], in experiment [2] and in experiment [3] was “inactive” in each case.

Take `NC(=O)c1cc([N+](=O)[O-])cc([N+](=O)[O-])c1`: in experiment [1], the activity change, negative = inhibition was -10.7%. Moreover, the Potency result in experiment [2] and in experiment [3] was “inactive” in each case.

For the molecule `O=P1(N(CCCl)CCCl)NCCCO1` (stereo unspecified), the Potency result in experiment [1], in experiment [2] and in experiment [3] was “inactive” throughout. In the experiment with Papain (Carica papaya), the call was inactive.

Turning to `CCC(CC)(CNC(=O)CCCO)c1cccc(OC)c1`, the activity change, negative = inhibition in experiment [1] was -32.3%. For the same molecule, the Potency result in experiment [2] and in experiment [3] was “inactive” throughout.

Regarding `CC(C)C[C@H](CN)CC(=O)O`, the Potency entry in experiment [1], in experiment [2] and in experiment [3] was “inactive” in each case.

Turning to `CN1C(=O)NC(=O)C(C)(C2=CCCCC2)C1=O` (stereo unspecified), the activity change, negative = inhibition in experiment [1] was determined as 3.11%. In addition, the Potency result in experiment [2] and in experiment [3] was “inactive” each time.

As for `CCOC(=O)CC(SP(=S)(OC)OC)C(=O)OCC` (stereo unspecified), the activity change, negative = inhibition in experiment [1] came to 2.11%. In addition, the Potency in experiment [2] is 30.6 µM (active) and inactive. Moreover, the Potency result in experiment [3] was “inactive”.

In the case of `C[C@]12CC[C@H]3[C@@H](CC[C@@]45O[C@H]4C(O)=C(C#N)C[C@]35C)[C@H]1CC[C@H]2O`, in experiment [1], the activity change, negative = inhibition is -26.2%. Besides, the Potency in experiment [2] is 15 µM (active); in experiment [3] it was 10.6 µM (active).

As to `COc1ccc2c(c1OC)C(=O)O[C@H]2[C@@H]1c2cc3c(cc2CCN1C)OCO3`, the Potency result in experiment [1], in experiment [2] and in experiment [3] was “inactive” throughout. Besides, in the experiment with Papain (Carica papaya), the outcome was inactive.

`CN1C(=O)CCS(=O)(=O)C1c1ccc(Cl)cc1` (stereo unspecified): in experiment [1], the activity change, negative = inhibition was -18.3% and 4.93%. For the same molecule, the call in the experiment with Papain (Carica papaya) was inactive. In addition, the Potency result in experiment [2] and in experiment [3] was “inactive” throughout.

For `O=C1OC(c2ccc(O)c(S(=O)(=O)O)c2)(c2ccc(O)c(S(=O)(=O)O)c2)c2c(Br)c(Br)c(Br)c(Br)c21`, the Potency result in experiment [1], in experiment [2] and in experiment [3] was “inactive” in each case.

With `Cc1ncsc1CCCl`, the activity change, negative = inhibition in experiment [1] is -22.5%. Moreover, the call in the experiment with Papain (Carica papaya) was inactive. The Potency entry in experiment [2] and in experiment [3] was “inactive” in each case.

As for `C[n+]1c2cc(N)ccc2cc2ccc(N)cc21` (tested in a mixture with another compound), the Potency in experiment [1] was 7.94 µM (active); in experiment [4], 4.29 µM (active).

As for `Clc1ccc(C(c2ccc(Cl)cc2)C(Cl)(Cl)Cl)cc1`, the activity change, negative = inhibition in experiment [1] turned out to be 2.18%. For the same molecule, the Potency entry in experiment [2] and in experiment [3] was “inactive” each time.

Turning to `COP(=S)(OC)Oc1ccc(SC)c(C)c1`, the activity change, negative = inhibition in experiment [1] was -16.5%. The Potency result in experiment [2] and in experiment [3] was “inactive” throughout.

As for `CCC(C)C(C)(COC(N)=O)COC(N)=O` (stereo unspecified), the activity change, negative = inhibition in experiment [1] is -15.3%. In addition, the Potency result in experiment [2] and in experiment [3] was “inactive” throughout.

For the molecule `COP(=S)(OC)Oc1cc(Cl)c(Cl)cc1Cl`, the Potency entry in experiment [1], in experiment [2] and in experiment [3] was “inactive” in each case.

Turning to `CCC1(c2ccc(N)cc2)CCC(=O)NC1=O` (stereo unspecified), the Potency entry in experiment [1], in experiment [2] and in experiment [3] was “inactive” throughout. The molecule was called inactive with Papain (Carica papaya).

In the case of `CCOP(=S)(OCC)Oc1ccc2c(C)c(Cl)c(=O)oc2c1`, the activity change, negative = inhibition in experiment [1] is 69.2%. Also, the figures for the Potency in experiment [2] and in experiment [3] were 7.5 µM (active) and 6.68 µM (active), respectively.

With `CC(C)(C)NCC(O)c1ccccc1Cl` (stereo unspecified), the Potency entry in experiment [1], in experiment [2] and in experiment [3] was “inactive” throughout. The molecule was classed as inactive in the experiment with Papain (Carica papaya).

Regarding `C[C@@H](N)[C@@H](O)c1ccccc1`, the Potency result in experiment [1], in experiment [2] and in experiment [3] was “inactive” each time.

Consider `CN1C(=O)COc2c(C(=O)NC3CN4CCC3CC4)cc(Cl)cc21` (stereo unspecified), for which the activity change, negative = inhibition in experiment [1] is -14.3%. Moreover, the Potency entry in experiment [2] and in experiment [3] was “inactive” throughout.

`C#CC(O)(C=CCl)CC` (stereo unspecified): the activity change, negative = inhibition in experiment [1] was -20.1%. Further, the Potency result in experiment [2] and in experiment [3] was “inactive” in each case.

`C[C@]12CC[C@@H]3c4ccc(OC(=O)N(CCCl)CCCl)cc4CC[C@H]3[C@@H]1CC[C@@H]2OP(=O)(O)O`: the Potency entry in experiment [1], in experiment [2] and in experiment [3] was “inactive” each time.

As for `c1ccc2c(c1)sc1ccccc12`, the activity change, negative = inhibition in experiment [1] is -6.22%. For the same molecule, the Potency result in experiment [2] and in experiment [3] was “inactive” in each case.

In the case of `Cc1cc(NS(=O)(=O)c2ccc(N)cc2)nc(C)n1`, the activity change, negative = inhibition in experiment [1] is -52.4%. For the same molecule, the Potency entry in experiment [4] is “inactive”.
